Data as given in PubChem BioAssay AID1236 (Emory University Molecular Libraries Screening Center, 2008).
Among all 220,000 compounds or so, about 800 (0.36%) were called active.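 How the source made its calls: active means inhibition above about 50% (limit read from the data); inactive means the rest.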 Only a selection was taken, and actives are over-represented in it overall.

These compounds were tested on calpain II (m-calpain), Sus scrofa (assay: inhibitors of pig calpain II, primary screen, biochemical, fluorogenic peptide substrate, 1536-well (AID 1236)). Settings: purified calpain II, 30 min, at 16 µM, stronger effect = higher value.
With `NCCCCCC(=O)N/N=C/c1ccc2nccnc2c1` the inhibition was -3.28% (inactive). In the case of `Nc1cc(C(F)(F)F)ccc1N1CCOCC1`, the inhibition is reported as -2.56% (inactive). In the case of `O=C(COC(=O)CCCSc1nc2ccccc2[nH]1)Nc1ccc(Oc2ccccc2)cc1`, the inhibition is reported as 51.3% (active). `O=C(N/N=C\c1cccc(Br)c1)c1ccccc1-n1cccc1` was tested, and the inhibition was 68% (active). For `CCOc1ccc(/C=N/OCC(=O)NCc2cccs2)cc1`, the inhibition was 3.21% (inactive). With `CCCCCn1c(=O)c(C(=O)OCC)c(Cl)c2ccccc21` the inhibition was -1.97% (inactive). `COc1ccc(Cl)cc1C(=O)Nc1ccc(N(C)C(C)=O)cc1` was tested, and the inhibition was -12.6% (inactive). With `COC(=O)c1ccccc1NC(=O)C1CC(=O)N(c2ccc(OC)cc2)C1` (stereo not given) the inhibition was 4.97% (inactive). With `O=C(c1cccc(F)c1)N1CCN(c2ccc([N+](=O)[O-])c(N3CCCCC3)c2)CC1` the inhibition was 5.06% (inactive). For `CC(=O)N1C(C)c2ccccc2C(C)(C)CC12CCCCC2` (stereo not given), the inhibition was 10.1% (inactive). `Cc1cc(C(=O)CCl)c(C)n1CC1COc2ccccc2O1` (stereo not given) was tested, and the inhibition was -16.6% (inactive). `NC(=O)CC[C@@H]1NC(=O)[C@H](CO)NC(=O)c2cc([N+](=O)[O-])cc(I)c2NCC[C@@H](C(N)=O)NC1=O` was tested, and the inhibition was -33.7% (inactive). `COc1ccc(C)cc1NC(=O)c1ccc(-c2ccc(C(C)=O)cc2)o1` was tested, and the inhibition was -135% (inactive). With `CC(C)Oc1ccc(CCc2n[nH]c(=S)n2Cc2ccccc2)cc1` the inhibition was 53.5% (active). `COc1ccc(OC)c2[nH]c(=O)c(CCNC(=O)C(=O)c3c[nH]c4ccccc34)cc12` was tested, and the inhibition was -38.9% (inactive). For `Cc1cccc2cc3c(N)c(C(=O)N4CCCc5ccccc54)sc3nc12`, the inhibition was -64.7% (inactive). For `CC(C)c1nccn1S(=O)(=O)c1cc([N+](=O)[O-])ccc1Cl`, the inhibition was 12% (inactive). `CC(C)(C)c1cc(C(=O)NN)n(Cc2ccc(Cl)cc2Cl)n1` was tested, and the inhibition was 17.2% (inactive). `NC(N)=N/N=C/c1ccc(OCc2ccc(Cl)cc2Cl)cc1` was tested, and the inhibition was 61.9% (active). `C/C(=N/NC(=S)Nc1ccccc1)c1ccc2c(c1)OCO2` was tested, and the inhibition was -6.26% (inactive). For `CO/N=C/c1ccc(N2CCN(C(=O)c3cccc(Cl)c3)CC2)c([N+](=O)[O-])c1`, the inhibition was 53.5% (active). In the case of `O=C(Nc1cc2c3c(c1)C1CCCC1CN3CC1CCCC21)c1ccc([N+](=O)[O-])cc1` (stereo not given), the inhibition is reported as -34.8% (inactive). For `NC(N)=N/N=C/c1ccc(Cl)c([N+](=O)[O-])c1`, the inhibition was -20% (inactive). In the case of `CSCc1cc(N2CCOCC2)nc(SCc2ccc(Cl)cc2Cl)n1`, the inhibition is reported as 53.9% (active). `C=CCN(c1ccccc1C(=O)NCC(=O)OCC)S(=O)(=O)c1ccc(C)cc1` was tested, and the inhibition was -6.73% (inactive). For `C/C(=N\OCC(=O)O)c1ccc(Cl)cc1`, the inhibition was 25.9% (inactive). In the case of `S=c1[nH]nc(Nc2ccccc2)s1`, the inhibition is reported as 31.7% (inactive). For `O=C(c1ccc2c(c1)OCO2)N1CCN(C(=O)c2ccco2)CC1`, the inhibition was 14.3% (inactive). With `COc1ccc(C(=O)Nc2cc(C)ccc2NC(=O)COc2ccccc2)cc1` the inhibition was 51.4% (active). In the case of `Cc1nn(Cc2ccc(F)cc2)c(C)c1NC(=O)c1cccnc1Cl`, the inhibition is reported as 7.19% (inactive). With `O=C(OCc1ccc(Br)cc1)c1cccc(-c2nnc(-c3ccccc3)o2)c1` the inhibition was -6.16% (inactive). For `CC(C)(C)NC(=O)C(=O)NN=C1CCCCCCC1`, the inhibition was -5.09% (inactive). In the case of `O=C(O)CCn1cc(/C=C/C(=O)c2ccc(Cl)cc2)c(-c2cccc(Br)c2)n1`, the inhibition is reported as 31.9% (inactive). For `Cc1ccc2nc(-c3ccccc3)cc(C(=O)O)c2c1`, the inhibition was -19.3% (inactive). For `COc1ccc(CN2CCCCC2C)cc1OC` (stereo not given), the inhibition was -66% (inactive). In the case of `CNc1nc(SC)nc(N(C#N)CC(=O)OC)n1`, the inhibition is reported as -4.33% (inactive). With `CCOC(=O)c1cc2c(=O)n3ccccc3nc2n(CC(C)C)c1=NC(=O)c1c(-c2c(F)cccc2Cl)noc1C` the inhibition was -60.6% (inactive). With `COc1cc(S(=O)(=O)N(Cc2cccs2)C2CC2)ccc1-n1cnnn1` the inhibition was 26% (inactive). With `FC(F)(F)c1nnc2ccc(N3CCN(c4ccccc4)CC3)nn12` the inhibition was 8.02% (inactive). `CC(C)C[C@H](NC(=O)[C@@H]1O[C@H]1C(=O)O)C(=O)NCCCCN=C(N)N` was tested, and the inhibition was 98.8% (active). With `CC1CC1C(=O)OCC(=O)c1c(N)n(C)c(=O)n(C)c1=O` (stereo not given) the inhibition was 3.06% (inactive). In the case of `O=C(Nc1nnc(C2CC2)s1)c1ccccn1`, the inhibition is reported as -3.35% (inactive). With `COc1cc2sc(C)nc2cc1C` the inhibition was 2.42% (inactive). In the case of `Cc1ccc(NN=C2C(=O)OC(C)(C)OC2=O)c(C)c1`, the inhibition is reported as 6.22% (inactive). `N=c1oc2ccccc2cc1C(=O)N/N=C/c1ccccc1` was tested, and the inhibition was 14.5% (inactive). With `Cc1cc([N+](=O)[O-])c(-c2ccc(/C=N/n3cnnc3)o2)cc1Cl` the inhibition was 58.9% (active). With `O=C(Nc1ccc(S(=O)(=O)Nc2nccs2)cc1)c1cc(-c2ccncc2)nc2ccccc12` the inhibition was -37.6% (inactive). In the case of `CC(Sc1nnnn1C1CCCCC1)C(=O)O` (stereo not given), the inhibition is reported as -11.2% (inactive). `O=C(NC(=S)Nc1ccc(NC(=O)c2cccs2)cc1)c1ccc([N+](=O)[O-])cc1` was tested, and the inhibition was 9.92% (inactive). In the case of `CCC(C(=O)OCC(=O)Nc1ccccc1-c1ccccc1)c1ccccc1` (stereo not given), the inhibition is reported as 56.9% (active). In the case of `COc1cccc2cc(S(=O)(=O)c3ccc(C)cc3)/c(=N/NS(=O)(=O)c3ccc(C)cc3)oc12`, the inhibition is reported as -24.9% (inactive). `COc1cc(/C=N/O)cc(Br)c1OCc1cccc(Cl)c1` was tested, and the inhibition was 56.7% (active). For `Cc1ccc(-n2ncc3c(Nc4cccc(C(=O)O)c4)ncnc32)cc1`, the inhibition was 10.2% (inactive). `CC(=O)c1ccc(NC(=S)N(Cc2ccccc2)C(C)C2CC2)cc1` (stereo not given) was tested, and the inhibition was 69.5% (active). For `CCc1nnc(NC(=O)CCCSc2nc3ccccc3[nH]2)s1`, the inhibition was 2.67% (inactive). In the case of `C=CCn1c(CCc2ccc(OC(C)C)cc2)n[nH]c1=S`, the inhibition is reported as -15.1% (inactive). With `O=C1OC(OC(=O)c2ccccc2Br)C(N2CCOCC2)=C1Cl` (stereo not given) the inhibition was -3.83% (inactive). `Cn1nc(C(C)(C)C)c(NC(=O)c2sccc2Cl)c1C(C)(C)C` was tested, and the inhibition was -8.61% (inactive). In the case of `COc1ccc(CN2CCN(Cc3cn(C)nc3-c3ccccc3)CC2CCO)c(C)c1C` (stereo not given), the inhibition is reported as -24.9% (inactive). For `Cc1ccc(Cl)cc1-c1ccc(/C=N/n2cnnc2)o1`, the inhibition was 4.96% (inactive). `CCc1ccc(Oc2nc([N+](=O)[O-])nn2C)cc1` was tested, and the inhibition was -6.47% (inactive). With `Cn1c(=O)cc(OCC(=O)N2CCN(c3ccccc3F)CC2)c2ccccc21` the inhibition was -13.2% (inactive). `CC(=O)c1ccc(NC(=O)C2CC(=O)Nc3nc4ccccc4n32)cc1` (stereo not given) was tested, and the inhibition was -19.9% (inactive). With `COc1ccc(/C=N/NC(=O)c2ccc(Cl)cc2)cc1COC(C)=O` the inhibition was 38.9% (inactive). For `COc1ccc(C(=O)C2CCCN(C(=O)c3cc4nc(C)cc(C)n4n3)C2)cc1F` (stereo not given), the inhibition was -25.8% (inactive). With `Cc1coc2cc3oc(=O)c(CCC(=O)O)c(C)c3cc12` the inhibition was -98.6% (inactive). In the case of `NCCCC[C@@H]1NC(=O)[C@H](CCC(=O)O)NC(=O)c2cc([N+](=O)[O-])cc(I)c2NCC[C@@H](C(N)=O)NC1=O`, the inhibition is reported as -13.1% (inactive). `N#Cc1ccc(N2Cc3ccccc3/C2=N/C(=O)Nc2ccc(Cl)cc2)cc1` was tested, and the inhibition was -5.24% (inactive). In the case of `C/C(=N\NC(=S)NC(C)C)c1ccc(C(C)(C)C)cc1`, the inhibition is reported as 6.32% (inactive). In the case of `CCCCSc1nc2ccccc2[nH]1`, the inhibition is reported as -22.6% (inactive). For `CCn1c(SCC(=O)N/N=C/c2ccccc2OCC(=O)O)nnc1-c1ccc(C(C)(C)C)cc1`, the inhibition was -10.5% (inactive). In the case of `COc1ccc(OCC(=O)NNC(=O)c2ccc(-c3ccccc3)cc2)cc1`, the inhibition is reported as -4.48% (inactive). For `O=C(O)C1=C[C@H](c2cccs2)C[C@H](OCCCCO)O1`, the inhibition was -6.55% (inactive). `Cc1sc2nc(COC(=O)C(NC(=O)c3ccc(Cl)cc3Cl)C(C)C)[nH]c(=O)c2c1C` (stereo not given) was tested, and the inhibition was -7.99% (inactive). With `Cc1cccc(NC(=S)N(CCN(C)C)C(C)c2ccco2)c1` (stereo not given) the inhibition was -1.81% (inactive). For `COc1ccc(/C=C(\NC(=O)c2ccc(OCC(C)C)cc2)C(=O)OCc2ccco2)cc1`, the inhibition was 14.9% (inactive). In the case of `O=C(c1ccccc1)N1CCN(c2ccc([N+](=O)[O-])c(NCc3ccco3)c2)CC1`, the inhibition is reported as 54.3% (active). With `Nc1ccc(Cl)c(S(=O)(=O)Nc2ccccc2Cl)c1` the inhibition was -15% (inactive). `CC1=NNC(=O)C1CCC(=O)N/N=C\c1cccc(Cl)c1` (stereo not given) was tested, and the inhibition was -0.56% (inactive). With `Cc1ccc(SCC(=O)c2sc(-c3ccccc3)nc2C)cc1` the inhibition was 66.3% (active). With `O=C(c1cccc(S(=O)(=O)Nc2ccccc2Cl)c1)N1CCN(C(=O)c2ccco2)CC1` the inhibition was 10.2% (inactive). For `COc1ccc(OCC(=O)NNC(=O)c2cccc(C)c2)cc1`, the inhibition was 1.17% (inactive). In the case of `S=C(NCCc1ccccc1)Nc1ccccc1`, the inhibition is reported as 16% (inactive). For `COc1ccc(Cl)cc1NC(=O)CN(C)Cc1ccc(OC)c(OC)c1`, the inhibition was 30.5% (inactive). With `Cc1ccc(C)c2c1cc(C)c1nnc(SCC(=O)Nc3cccc(C(=O)O)c3)n12` the inhibition was -13.6% (inactive). With `CCS(=O)(=O)c1cc([N+](=O)[O-])c(Sc2ccccc2N)s1` the inhibition was 3.47% (inactive). `O=c1cc(N2CCN(Cc3ccccc3)CC2)c(-c2ccccc2)n[nH]1` was tested, and the inhibition was -13.6% (inactive). For `COC(=O)Cc1c(O)ccn(Cc2cccc(C(F)(F)F)c2)c1=O`, the inhibition was -20.3% (inactive). With `CC1CN/C(=C\C(=O)c2ccc(Br)cc2)C(=O)N1` (stereo not given) the inhibition was 14.4% (inactive). In the case of `CCCc1cc(-c2n[nH]c(=S)n2CC)c2ccccc2n1`, the inhibition is reported as -40.7% (inactive). `COC/C=C/C1=CC2=CC(=O)C(C)(OC(=O)CCC(=O)OC)C(=O)C2=CO1` (stereo not given) was tested, and the inhibition was -93.8% (inactive). `Fc1c(F)c(C(F)(F)F)c(F)c(F)c1N1CCN(c2ccc3nnc(C(F)(F)F)n3n2)CC1` was tested, and the inhibition was 58.9% (active). For `Cc1cccc(N(C)C(=O)c2cc3c(=O)[nH]c4ccc(C)cc4c3s2)c1`, the inhibition was -47.9% (inactive). In the case of `CCOC(=O)c1ccc2c(c1)nc(C)n2CC`, the inhibition is reported as 14.2% (inactive). `O=C(Cn1nnc(-c2ccccc2)n1)N/N=C/c1ccc(-c2ccc(Cl)cc2)o1` was tested, and the inhibition was -60.4% (inactive).
